According to PubChem BioAssay AID720597 (Broad Institute, 2013):
Potency and affinity values are given separately. Activity calls are given as the source filed them.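 The calls were made as follows: active = fitted half-maximal dose no more than twice the top valid tested dose, for compounds that lower signal; inconclusive = fit invalid, or curve flat with activity between -70 and -30; inactive = potency past limit, curve flat within ±30, or signal increasing.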

target: NAD-dependent protein deacylase sirtuin-5, mitochondrial (Homo sapiens) (UniProt Q9NXA8); assay: blockers of sirtuin-5 peptide desuccinylation – biochemical, fluorescence imaging, cherry-pick, set 6, dose response (AID 720597); details: Purified SirT5, succinyl-peptide-AMC/trypsin fluorescence; series mostly up to 15 µM;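 also: lower AMC signal can also come from blocking the trypsin step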
Sequence (Q9NXA8 whole entry, looked up): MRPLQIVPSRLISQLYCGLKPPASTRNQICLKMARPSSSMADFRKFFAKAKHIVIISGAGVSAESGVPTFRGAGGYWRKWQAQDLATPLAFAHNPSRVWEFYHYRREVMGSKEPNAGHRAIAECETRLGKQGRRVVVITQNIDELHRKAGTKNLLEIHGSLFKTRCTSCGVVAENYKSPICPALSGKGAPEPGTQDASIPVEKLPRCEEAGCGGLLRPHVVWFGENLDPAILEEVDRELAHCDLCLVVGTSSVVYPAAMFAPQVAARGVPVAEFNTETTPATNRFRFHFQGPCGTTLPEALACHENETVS

**Q.** COc1ccc(NC(=O)N(C)C[C@H]2Oc3cc(C#CCC(C)C)ccc3S(=O)(=O)N([C@H](C)CO)C[C@@H]2C)cc1 was tested. Which outcome did it give?
**A.** inactive

**Q.** With COc1ccccc1NC(=O)N[C@@H]1CC[C@H](CCNS(=O)(=O)c2ccc(Cl)cc2)O[C@@H]1CO as the compound, how does the outcome read?
**A.** inactive

**Q.** For COc1ccc(S(=O)(=O)N(C)C[C@H]2Oc3cc(C#CC4CCCC4)ccc3S(=O)(=O)N([C@@H](C)CO)C[C@@H]2C)cc1, which outcome is on record?
**A.** inactive

**Q.** For COc1ccc(NC(=O)N(C)C[C@H]2Oc3cc(C#CCC(C)C)ccc3S(=O)(=O)N([C@@H](C)CO)C[C@@H]2C)cc1, which outcome is on record?
**A.** inactive

**Q.** Which outcome does the source give for CO[C@@H](C(=O)N(C)C[C@H]1OCc2ccccc2-c2ccccc2C(=O)N([C@@H](C)CO)C[C@@H]1C)c1ccccc1 here?
**A.** inactive

**Q.** How did the outcome turn out when COCC(=O)N(C)C[C@H]1[C@H](c2ccccc2)[C@@H](CO)N1C(=O)Cc1ccncc1 was run?
**A.** inactive

**Q.** For CO[C@H]1CN(C)C(=O)c2cc(NS(=O)(=O)c3ccc(Oc4ccccc4)cc3)ccc2OC[C@H](C)NC[C@H]1C, which outcome is on record?
**A.** inactive

**Q.** O=C(c1ccc2c(c1)OCO2)N1CC(=O)N2[C@H](CO)[C@H](c3ccc(C#CCC4CCCC4)cc3)[C@@H]2C1 was tested. Which outcome did it give?
**A.** inactive

**Q.** COc1cccc(NC(=O)N2CC(=O)N3[C@H](CO)[C@@H](c4ccc(C#CCC5CCCC5)cc4)[C@@H]3C2)c1 was tested. Which outcome did it give?
**A.** inactive

**Q.** Which outcome does the source give for C[C@@H]1CCCCO[C@@H](CN(C)Cc2ccc(C(F)(F)F)cc2)[C@@H](C)CN([C@@H](C)CO)C(=O)c2cc(NS(=O)(=O)c3cccs3)ccc2O1 here?
**A.** inactive

**Q.** With CC(C)C#Cc1cnc2c(c1)C(=O)N([C@@H](C)CO)C[C@@H](C)[C@H](CN(C)C(=O)CN1CCOCC1)O2 as the compound, how does the outcome read?
**A.** inactive
